# Data as given in publication PMC7819943, “Rice protein-binding microarrays: a tool to detect cis-acting elements near promoter regions in rice”.
# In all, about 68,000 sequences were measured (“fluorescence intensity (a.u.)”: median about 9,100, highest 2% from about 16,000 on). The list comes from a sample in which the highest values are over-represented; it also holds similar and randomly drawn sequences.
# Target: OsWRKY34 (Oryza sativa, UniProt Q0JBA9 1-250)
# Assay: protein-binding microarray (RPBM); PBS, 2% BSA, 51.3 ng/ul salmon testes DNA, 50 uM zinc acetate, 200 nM TF, 25 C, 1 h; high values mean tight binding
# Conditions: protein: recombinant; tags: N-terminal polyhistidine and DsRed monomer fusion (pET32a); label: CyDye5-dUTP incorporated in the synthesized complementary strand; 3' TTTTT single-stranded linker to array surface; dsDNA, one strand shown
# How it was run: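 The binding signal is fluorescence intensity per array feature (arbitrary units). Readings came from an Axon 4000B scanner after a washed, 2% BSA-blocked, double-stranded custom Agilent array had been incubated for 1 h at 25 °C with 200 nM protein and 50 µM zinc acetate. The protein was a Ni–NTA-purified transcription factor fused N-terminally to polyhistidine and DsRed, expressed in E. coli BL21-CodonPlus.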
# Chain of OsWRKY34 (Q0JBA9 entry or part of it): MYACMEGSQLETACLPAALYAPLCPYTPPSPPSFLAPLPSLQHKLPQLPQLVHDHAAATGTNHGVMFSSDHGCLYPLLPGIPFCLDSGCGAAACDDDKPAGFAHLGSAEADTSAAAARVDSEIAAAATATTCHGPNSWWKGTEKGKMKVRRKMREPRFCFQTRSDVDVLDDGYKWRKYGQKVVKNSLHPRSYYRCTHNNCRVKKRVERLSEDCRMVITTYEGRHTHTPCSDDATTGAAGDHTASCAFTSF
row,Sequence,binding signal
1,GTAGGAAAGTTTGTTTGTGTGTGTAGAAAAGTTTTGATGTCGGAGTCACCTAGTGCAG,21000 fluorescence intensity (a.u.)
2,TTGGTGGTTGGTGGGGAGCGTGGAGATGGCGGGGCTGTCCCGGAGTCACCTAGTGCAG,22200 fluorescence intensity (a.u.)
3,TGCCATCTCCTTCGCCATTGGAGCTCACCACACACTCGCTCGGAGTCACCTAGTGCAG,9660 fluorescence intensity (a.u.)
4,GTGTGGGTGGCAGGGTGTGTTGAGGAGGTGCCCGCGTTGCCGGAGTCACCTAGTGCAG,10300 fluorescence intensity (a.u.)
5,AGGAGGTGGTGGGTGGTGGTGGCTGCGGCTTGGCGCGATGCGGAGTCACCTAGTGCAG,9400 fluorescence intensity (a.u.)
6,CGCGCGCGCGCGCGTACGTGGGAACAGAGAGCGGCGCCGACGGAGTCACCTAGTGCAG,27900 fluorescence intensity (a.u.)
7,TCCTGTGTTTTGCAATCCTCTGTTTTTACACTTGCATTCCCGGAGTCACCTAGTGCAG,10400 fluorescence intensity (a.u.)
8,GTGGGGTCGGGTACTCGCGTGGGCCCACCTGGCCGGTCAACGGAGTCACCTAGTGCAG,10200 fluorescence intensity (a.u.)
9,ATCTCTAATTCTATTGGGTGCATGTATTGTACTATTTATTCGGAGTCACCTAGTGCAG,9280 fluorescence intensity (a.u.)
10,AAAATTTTTCTATTCAATTCTTTTCGTTTTTGGACCTCTCCGGAGTCACCTAGTGCAG,8660 fluorescence intensity (a.u.)
11,ATCACCAGTTGCCATTCTGTCACCTCAACTTAGAACATACCGGAGTCACCTAGTGCAG,8290 fluorescence intensity (a.u.)
12,AGGCTACACTATTAAACTTGCTCTTCTCAAGCTACTTCAACGGAGTCACCTAGTGCAG,8190 fluorescence intensity (a.u.)
13,GACTTTTTATCCAACGTTTGACCATTCGTCTTATTCAAAACGGAGTCACCTAGTGCAG,10300 fluorescence intensity (a.u.)
14,CAGTCTCCTCTGATGCAGTCTCGTTCTCTGTTTCTTTTTGCGGAGTCACCTAGTGCAG,10600 fluorescence intensity (a.u.)
15,ATTGCAGCCTTCGCCTCCTTTCCTTCAGGTACACATATTGCGGAGTCACCTAGTGCAG,9850 fluorescence intensity (a.u.)
16,GACCGCTTCACCCGCCCAATCAAAACCGTCCATCCATCCCCGGAGTCACCTAGTGCAG,10300 fluorescence intensity (a.u.)
17,GTGTGGAGGTGGTGGGGAGTGTGAGGAGAGGGAGGGGATGCGGAGTCACCTAGTGCAG,18000 fluorescence intensity (a.u.)
18,ACAGCTTAAAATTTCCTCCTCCGCCCAAAAACCCTCTCGACGGAGTCACCTAGTGCAG,24300 fluorescence intensity (a.u.)
19,CTCGCGCGCCCCGCCCGTTTCGCCTCGGCCGCCTCCTCCACGGAGTCACCTAGTGCAG,8480 fluorescence intensity (a.u.)
20,TTTCCCACGTTTTGTCATTTTTTCAGCTATATATTAATTTCGGAGTCACCTAGTGCAG,12000 fluorescence intensity (a.u.)
21,GCTGGCGCCGGAGAGAGAGAGTGGGTTGGTTGTAATAAATCGGAGTCACCTAGTGCAG,9290 fluorescence intensity (a.u.)

row,Sequence,binding signal
1,GCGCATGGTGTTCGGGAAGAAGTACATCGTCGAGGAGGGGCGGAGTCACCTAGTGCAG,8540 fluorescence intensity (a.u.)
2,TATGGTATTTGGGTTAAAGAACGAAAATCGAACTCGCTGTCGGAGTCACCTAGTGCAG,8160 fluorescence intensity (a.u.)
3,GGACCCACCTGCCGAACCAGCACGCATCGCGTCTCGCACCCGGAGTCACCTAGTGCAG,8590 fluorescence intensity (a.u.)
4,ATATAGCTTGCTTGTTCGGTTGTTCCACTGTTCCGTGAGGCGGAGTCACCTAGTGCAG,8310 fluorescence intensity (a.u.)
5,CCGGGTCACACATCCCCTCATACTCGGGCCTTGTTTAGTTCGGAGTCACCTAGTGCAG,8740 fluorescence intensity (a.u.)
6,AATATGTGGGTGATTTGTTGTAATGGAGTATGTGGTGGAGCGGAGTCACCTAGTGCAG,10000 fluorescence intensity (a.u.)
7,GCCAAACGCGCCAGATCCGCGCCTCCTCCACTCACACGCGCGGAGTCACCTAGTGCAG,8910 fluorescence intensity (a.u.)
8,TCACCCCGCCGCCGCCATCCAGGCGCCGACGACCTCCCATCGGAGTCACCTAGTGCAG,8840 fluorescence intensity (a.u.)
9,AGAGCTTGTGTGGTGGTGGGGCATCAGTGTGTCAGTTGTGCGGAGTCACCTAGTGCAG,17100 fluorescence intensity (a.u.)
10,ACCATCACTTTTACTCTCTTTCTGCCTTAAAATCTCAATACGGAGTCACCTAGTGCAG,8590 fluorescence intensity (a.u.)
11,ATGAGGGGTCGGGGTTGGGCGGCGTGGGCACGGGCTCGAGCGGAGTCACCTAGTGCAG,13000 fluorescence intensity (a.u.)
12,GGCCATAGCGTGTATTGTTGTGTTTGTGTGTAAAATTTTTCGGAGTCACCTAGTGCAG,11300 fluorescence intensity (a.u.)
13,GGGAGGGAGGGTGGCTGTAGTGTGCTAATCACAAATAATTCGGAGTCACCTAGTGCAG,20500 fluorescence intensity (a.u.)
14,GACTTTATATGTGACTTTTTTTTTAACTTTTTCATAATTTCGGAGTCACCTAGTGCAG,9730 fluorescence intensity (a.u.)
15,CTATTGGCTCATACCTTTTTTCAGTGGCTGGGTGTAGGTTCGGAGTCACCTAGTGCAG,8840 fluorescence intensity (a.u.)
16,AGGAGGGCGGAGGAGGTGGTGGTGGTGGTGGTGGAGAGAGCGGAGTCACCTAGTGCAG,25700 fluorescence intensity (a.u.)
17,CGCAAGGGAGAATAGGGGTGTTGAGAGGAGGGGCGACAGGCGGAGTCACCTAGTGCAG,8240 fluorescence intensity (a.u.)
18,CGTTTTCTTTTTTCTTCCTCGCTTTCTCTCTCTCTCTCTCCGGAGTCACCTAGTGCAG,11600 fluorescence intensity (a.u.)
19,ATTCTGATTGGGTGTGGTTGGTTTGATTTTCTGTTAAGCACGGAGTCACCTAGTGCAG,11700 fluorescence intensity (a.u.)
20,GTGTGTGTTTTTGCAAAAGTTTTCTATAGAAAAGTTACATCGGAGTCACCTAGTGCAG,8210 fluorescence intensity (a.u.)
21,CCTTGGCAGTGGGGCGGAGGGGCGGTGTCGGTGCTGGCGGCGGAGTCACCTAGTGCAG,13800 fluorescence intensity (a.u.)
